# Measured values from the supplement of paper PMC6555819.
# Legend:
# Experiment in all cases: PBM binding z-score (relative to random genomic background probes); higher = stronger binding; sequences stand for … in GC…GCGATTGACAGCGTAGAATGAAGG
# [1] = system: PPARg:RXRa DBDmut IVT, anti-RXR (DBD mutation: RXRa K156A/R161A, NR concentration 270 nM, RXRa partner concentration 90 nM)
# Outline: (§1)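 Probes were double-stranded and carried 34-nt variable regions with direct-repeat seeds, single-nucleotide variants, half-site ablations and random human genomic background sequences, printed on custom Agilent 4×180K protein-binding microarrays. Arrays were incubated 1 h with ligand-free nuclear receptor dimers in PBS pH 7.4, 2% milk, 0.02% Triton X-100, 1 mM DTT, 0.2 mg/mL BSA and 0.4 mg/ml salmon testes DNA. Antibodies against each partner (one per run) detected binding, and scanned fluorescence was regression-normalized. Binding z-scores use the random background probes as reference.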
# [2] = system: PPARg:RXRa IVT, anti-PPARg (NR concentration 270 nM, RXRa partner concentration 90 nM)
# Outline: as §1
# [3] = system: PPARg DBDmut:RXRa IVT, anti-PPARg (DBD mutation: PPARg1 K132A/R137A, NR concentration 270 nM, RXRa partner concentration 90 nM)
# Outline: as §1
# [4] = system: PPARg DBDmut IVT, anti-PPARg (DBD mutation: PPARg1 K132A/R137A, NR concentration 270 nM)
# Outline: as §1
# [5] = system: PPARg homodimer (NR concentration 180 nM)
# Outline: as §1
# [6] = system: PXR:RXRa (NR concentration 270 nM, RXRa partner concentration 90 nM)
# Outline: as §1
# [7] = system: PXR homodimer (NR concentration 270 nM)
# Outline: as §1
# [8] = system: RARa:RXR (NR concentration 270 nM, RXRa partner concentration 90 nM)
# Outline: as §1
# [9] = system: RARa homodimer (NR concentration 270 nM)
# Outline: as §1
# [10] = system: RARb:RXRa (NR concentration 270 nM, RXRa partner concentration 90 nM)
# Outline: as §1
Sequence,PBM binding z-score [1],PBM binding z-score [2],PBM binding z-score [3],PBM binding z-score [4],PBM binding z-score [5],PBM binding z-score [6],PBM binding z-score [7],PBM binding z-score [8],PBM binding z-score [9],PBM binding z-score [10]
CGTACGAGGGCATGAGTTGATAGCAAATGCCGAT,1.2,1.22,-0.964,-0.327,0.331,0.557,0.0171,0.533,-0.662,2.01
ACTATTAGTTGACTTAGGGCAACCCATACGACGC,0.51,0.696,0.977,1.6,0.67,0.18,0.375,0.59,1.02,0.823
AGAATGAGGTGATACGTAGATCAGGGAAGAAAGT,4.06,2.23,1.58,0.564,0.0718,-0.029,0.133,0.117,-0.0248,0.411
ATACCAAGGTGATCGTGTGGTCGTTGATACTAAC,0.658,0.953,0.0763,0.561,0.519,0.0212,-0.0663,0.0038,0.00751,0.737
ATCGAAAGCTCGAAGGTGAGTATACCCACCCGAA,-0.94,-0.157,0.15,-0.14,-1.31,-0.547,-0.343,-0.558,-0.499,0.055
GCTGCTAGGTCAACTGATGTTCAGCTAAAGCTCG,4.93,4.11,-0.364,-1.06,1.1,1.64,-0.723,2.27,-0.512,4.32
GGAACGAGGGCAAAGTTGATATCATCTGTCGACG,3.87,4.19,0.622,0.251,0.45,1.18,0.208,1.62,0.254,2.32
GATCCAGGGTCAAGGCCAGAGTACGCGTATTGAT,2.29,3.75,0.299,0.301,2.21,4.33,0.0901,5.29,0.437,4.49
AGAATGAGGTTACTAAGATCAGGGAATTGCGGTC,4.08,3.37,0.676,0.112,0.638,0.828,0.241,1.37,-0.455,1.74
ATATGTAGGTTAAGGGGCATTCAGGTTGGTTCGC,7.2,7.11,2.3,1.88,2.29,2.12,1.83,1.92,1.47,1.78
CCTACTGGGCCATCAGGTCATAGATATCAACGTT,4.5,5.08,0.923,-0.119,1.49,1.15,0.269,1.87,0.283,1.99
TCTTGTGGATCAATAGAGGTTAAGAAAGTGCGCT,1.7,0.901,0.673,0.819,0.64,2.88,0.306,1.69,0.244,0.915
CTACCAAGGTGAACAACGTCGTTGATTACTATTC,2.88,2.23,0.00253,0.341,-0.432,0.189,-0.322,0.739,0.243,1.68
TCATATAGGTAAACAGGTGAAAGTGCGTAAGTTA,4.84,4.9,1.29,1.03,1.33,1.04,0.631,1.27,1.75,0.94
GCGACTGGGGCAAAGCAGGTAACCATAAGGTTGG,4.21,3.7,-0.574,-0.498,-0.0633,-0.292,-0.741,0.385,-0.971,0.691
ATATGCAGGTTAAGGGTCATTCAGGTTGGTTCGC,3.94,5.19,0.744,1.06,2.9,5.48,1.82,6.03,1.71,3.6
AGTCAAAGTCCATCTAGGTAACGTAAGATATGCT,0.353,2.15,1.24,0.675,-0.173,-0.246,0.131,0.0232,0.0654,1.37
AGAATGAGGTTATGCGTAGATCAGGGAAGAAAGT,2.31,2.01,0.845,0.71,0.621,0.966,0.308,1.32,0.403,1.57
TCTTGTAGATCAGCATGTTAAGAAAGCTGGCCAA,1.61,-0.0359,-0.2,0.837,-0.198,0.127,-0.264,0.0601,-0.0517,-0.19
GCGACTGGGGCATCAGCACGTTACCATAACTTAA,3.89,3,0.00267,-0.723,-0.048,-0.493,-0.113,-0.399,-0.0529,0.327
ACAACGAGGGCACGCTGAGTTGATAGCAGAGTAG,3.61,3.13,0.767,0.323,0.345,1.22,0.145,0.573,-0.791,2.63
CCTACTGGGCCAAAAAAGTCATTGATGCCGATAA,3.32,2.23,-0.158,-0.274,0.205,-0.303,-0.213,-0.0727,-0.0226,0.134
TCGAGTAGGTTAGACGGGGCATTCAGCCAACATA,2.22,0.996,-0.111,0.319,-0.139,-0.0359,-0.369,-0.135,-0.49,0.612
TCGAGCAGGTTACCAATGGGGCATTCAGCTTTCT,0.467,0.239,-1.51,-1.13,-0.591,0.0251,-0.765,0.475,-1.05,1.07
